Experimental data from PubChem BioAssay.
Values joined by “and” are separate entries in the source; they are usually repeats but may differ in a detail not shown here. Identical values can stand only once. Active and inactive are the calls of the source.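 Rule for the calls, unless noted: active = thallium flux through the channel raised or lowered by more than 3 SD from vehicle-only wells, actives on both sides; inactive = the rest.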

Key:
[1] = Wnt pathway potentiators raising nuclear beta-catenin – imaging, WNT3A-conditioned medium, mouse C2C12, NPC library, primary screen (AID 1117326; in the data active = nuclear beta-catenin stimulation mostly above about 4.2%, no sharp cut-off; inactive = mostly below about 10%); details: stronger effect = higher value
[2] = stimulators of insulin release from INS-1E, primary screen, cell-based, 5 mM glucose, NPC library (AID 1117329;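 active = compound raises insulin release from rat beta cells at 5 mM glucose, no numeric limit stated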); details: rat INS-1E insulin secretion, at 10 µM, stronger effect = higher value
[3] = growth inhibition of GSK3B-pretreated HCT116 cells – cell-based, CellTiter-Glo, 0.2 to 20 µM (AID 1117336;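 active = compounds lowering colon cancer cell viability after pretreatment blocking the GSK3B kinase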); details: HCT116 viability after GSK3B inhibitor, at 20 µM, stronger effect = higher value
[4] = inhibition of endothelial tube formation, primary screen, imaging, VEGF stimulated, CD31 staining, tube area, NPC library (AID 1117340;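 active = compound that reduces growth-factor-driven endothelial tube area in a mixed cell culture, no cutoff stated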); details: VEGF-stimulated ADSC/ECFC co-culture, at 10 µM, stronger effect = higher value
[5] = GLP1 release stimulators, primary, NCI-H716, NPC library (AID 1117341;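 active = compound raises GLP1 secretion from the human gut endocrine cells, with no numeric limit stated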); details: NCI-H716 cells, at 10 µM, stronger effect = higher value
[6] = HCT116 colon cancer cell growth inhibition, primary screen, CellTiter-Glo luminescence, NPC library (AID 1117342;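 active = compounds that lower survival of HCT116 colon cancer cells in the luminescence readout, no numeric limit stated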); details: at 20 µM (top of the series)
[7] = reduced SW480 viability measured with CellTiter-Glo, NPC library, primary (AID 1117343;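 active = compounds that lower viability of the colon cancer cells in the luminescence readout, with no numeric limit stated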); details: CellTiter-Glo luminescence; at 20 µM (top of the series)
[8] = NPC library primary testing for decreased DLD-1 cell viability via CellTiter-Glo (AID 1117346;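 active = compounds that lower survival of DLD-1 colon cancer cells in the luminescence readout, no cutoff given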); details: DLD-1 viability, CellTiter-Glo luminescence; at 20 µM (top of the series)
[9] = molecular target: 6-phosphogluconate dehydrogenase, decarboxylating (Homo sapiens) (UniProt P52209); assay: inhibition of human phosphogluconate dehydrogenase – biochemical, recombinant enzyme, NADPH absorbance, primary screen (AID 1159550;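 active = at least 20% inhibition of 6-phosphogluconate dehydrogenase activity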); details: recombinant 6PGD, NADPH absorbance 341 nm; at 10 µM; stronger effect = higher value
[10] = EMT-state selective cytotoxicity in co-culture – imaging, PC-3E GFP, TEM4-18 mCherry, primary screen (AID 1345086;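 active = compounds killing one labelled cell type while sparing the other, by normalised counts and ratio limits, not self-fluorescent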;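 for all read-outs here: cells exposed to compound for 72 h before imaging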;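 for red/green cell ratio (normalised): normalised mesenchymal count divided by normalised epithelial count so high means epithelial killing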); details: PC-3E GFP / TEM4-18 mCherry co-culture, imaging cell counts, at 1 µM; for red/green cell ratio (normalised): actives lie on both sides, counts scaled to control wells, 1 = unselective
[11] = MELAS cybrid and Rieske KO viability enhancers – cell-based, MELAS cybrids, Rieske KO mouse fibroblasts, CellTiter-Glo, primary screen (AID 1508586;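 active = mean z-score across replicates of 1.96 or higher in either the MELAS or the Rieske mutant cell line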;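 note: z relative to plate mean and SD of compound and empty wells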); details: low glucose
[12] = molecular target: NAD(+) hydrolase SARM1 (Homo sapiens) (UniProt Q6SZW1); assay: blocking NAD cleavage by SARM1 SAM-TIR – cell lysate, NAD-Glo luminescence (AID 1508614;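 active = compound whose remaining NAD level is above about 45 nM, limit read from the data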;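 note: higher remaining NAD means stronger inhibition of SARM1 NADase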); details: SAM-TIR HEK293T lysate NADase, at 1 µM, stronger effect = higher value
[13] = molecular target: Mitogen-activated protein kinase 7 (Homo sapiens) (UniProt Q13164); assay: Gal4-ERK5 driven luciferase induction – cell-based, HTS, primary screen (AID 1508626;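 active = luciferase signal above three times the same-plate solvent-only control wells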;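 note: luciferase driven by Gal4-ERK5 fusion binding five Gal4 sites before minimal TATA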); details: HeLa Gal4-ERK5 transactivation, 18 h, at 5 µM, stronger effect = higher value
[14] = viability loss with induced miR-34 in A549 – imaging, A549 dox-inducible miR-34, nuclei and caspase counts, primary screen (AID 1347080;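 active = compounds whose cell count with miR-34 switched on is under 0.7 times the count with it off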); details: A549 miR-34 inducible, Hoechst nuclei count, 48 h
F380Y = assay: BK channel mutant inhibitors and activators – cell-based, U2OS BacMam, thallium flux, beta subunits, selectivity assay, profiling panel (AID 1259406); details: U2OS BacMam BK variants, at 30 µM;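 note: initial slope of Thallos dye fluorescence rise after thallium is added; log ratio against the mean of 0.3% DMSO vehicle wells on the same plate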
F380Y/beta2Delta = assay: as above; details: U2OS BacMam BK variants, at 30 µM
[15] = molecular target: Calcium-activated potassium channel subunit alpha-1 (Homo sapiens) + Leucine-rich repeat-containing protein 26 (Homo sapiens) (UniProt Q12791+Q2I0M4); assay: as above; details: U2OS BacMam BK variants, F380Y/Slo1WT/gamma1, at 30 µM
R275C = assay: as above; details: U2OS BacMam BK variants, at 30 µM
R275C/beta1 = assay: as above; details: U2OS BacMam BK variants, at 30 µM
R275C/beta2Delta = assay: as above; details: U2OS BacMam BK variants, at 30 µM
[16] = measured here: epithelial PC-3E GFP cell survival
[17] = measured here: mesenchymal TEM4-18 mCherry cell survival
[18] = MELAS cybrid survival, CellTiter-Glo 48 h, stronger effect = higher value
[19] = Rieske KO mouse fibroblast survival, CellTiter-Glo 72 h
[20] = stronger effect = lower value, cell number ratio, induced over uninduced
[21] = measured here: relative caspase fold change +Dox/-Dox
[22] = measured here: total cells with miR-34 induction, stronger effect = lower value
[23] = measured here: total cells without miR-34 induction

Mitogen-activated protein kinase 7 (Homo sapiens), sequence (Q13164 whole entry, looked up, the tested form may be a part): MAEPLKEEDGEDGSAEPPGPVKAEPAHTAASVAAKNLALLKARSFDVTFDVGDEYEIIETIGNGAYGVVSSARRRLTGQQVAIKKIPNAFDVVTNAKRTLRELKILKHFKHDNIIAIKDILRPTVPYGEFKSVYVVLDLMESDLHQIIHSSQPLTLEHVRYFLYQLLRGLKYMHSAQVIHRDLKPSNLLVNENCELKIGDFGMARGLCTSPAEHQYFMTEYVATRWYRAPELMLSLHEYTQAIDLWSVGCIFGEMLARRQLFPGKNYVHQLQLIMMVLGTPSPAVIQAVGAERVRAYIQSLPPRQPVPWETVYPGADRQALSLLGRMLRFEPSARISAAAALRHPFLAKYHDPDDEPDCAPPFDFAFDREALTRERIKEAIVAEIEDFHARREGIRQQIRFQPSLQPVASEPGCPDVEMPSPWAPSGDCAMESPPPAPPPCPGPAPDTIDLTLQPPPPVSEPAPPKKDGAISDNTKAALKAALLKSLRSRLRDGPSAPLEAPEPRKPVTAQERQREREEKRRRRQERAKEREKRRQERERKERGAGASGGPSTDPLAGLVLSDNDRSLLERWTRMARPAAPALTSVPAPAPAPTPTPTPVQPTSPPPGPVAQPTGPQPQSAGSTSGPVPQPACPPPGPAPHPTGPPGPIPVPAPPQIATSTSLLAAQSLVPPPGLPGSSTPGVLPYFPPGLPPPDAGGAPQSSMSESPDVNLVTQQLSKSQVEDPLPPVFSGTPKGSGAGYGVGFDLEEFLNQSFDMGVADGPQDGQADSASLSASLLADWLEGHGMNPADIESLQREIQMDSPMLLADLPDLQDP
6-phosphogluconate dehydrogenase, decarboxylating (Homo sapiens), sequence (P52209 whole entry, looked up): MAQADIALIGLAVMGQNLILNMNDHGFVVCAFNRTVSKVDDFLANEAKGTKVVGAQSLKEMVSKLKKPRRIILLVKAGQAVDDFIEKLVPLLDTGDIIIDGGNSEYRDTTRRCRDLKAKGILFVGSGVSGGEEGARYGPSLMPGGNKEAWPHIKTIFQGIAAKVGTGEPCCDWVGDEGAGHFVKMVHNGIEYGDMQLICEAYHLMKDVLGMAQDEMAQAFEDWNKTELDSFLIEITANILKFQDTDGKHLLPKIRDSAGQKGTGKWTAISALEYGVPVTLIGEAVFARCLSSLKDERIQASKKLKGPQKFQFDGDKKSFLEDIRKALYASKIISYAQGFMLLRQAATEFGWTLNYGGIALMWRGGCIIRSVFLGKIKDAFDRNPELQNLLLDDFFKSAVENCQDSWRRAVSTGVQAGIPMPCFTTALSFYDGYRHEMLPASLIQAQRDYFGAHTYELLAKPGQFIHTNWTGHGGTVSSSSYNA
NAD(+) hydrolase SARM1 (Homo sapiens), sequence (Q6SZW1 whole entry, looked up, the tested form may be a part): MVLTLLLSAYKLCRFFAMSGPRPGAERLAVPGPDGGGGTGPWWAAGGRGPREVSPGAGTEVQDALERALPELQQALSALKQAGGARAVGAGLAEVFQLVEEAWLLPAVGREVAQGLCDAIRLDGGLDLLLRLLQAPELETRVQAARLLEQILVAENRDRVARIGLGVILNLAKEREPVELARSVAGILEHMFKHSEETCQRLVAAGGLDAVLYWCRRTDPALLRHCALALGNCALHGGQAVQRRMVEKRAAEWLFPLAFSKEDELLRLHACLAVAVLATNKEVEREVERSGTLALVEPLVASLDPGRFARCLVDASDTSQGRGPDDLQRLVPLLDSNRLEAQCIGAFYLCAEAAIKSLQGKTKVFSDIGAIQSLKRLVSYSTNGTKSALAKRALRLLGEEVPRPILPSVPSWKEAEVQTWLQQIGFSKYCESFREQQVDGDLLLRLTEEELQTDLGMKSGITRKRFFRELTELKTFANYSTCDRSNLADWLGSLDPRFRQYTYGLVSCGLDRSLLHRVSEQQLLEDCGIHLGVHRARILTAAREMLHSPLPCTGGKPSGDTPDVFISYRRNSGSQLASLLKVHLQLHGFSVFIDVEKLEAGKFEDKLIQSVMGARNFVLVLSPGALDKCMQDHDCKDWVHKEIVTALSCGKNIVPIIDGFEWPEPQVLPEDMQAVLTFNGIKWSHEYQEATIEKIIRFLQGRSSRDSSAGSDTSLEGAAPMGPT
Calcium-activated potassium channel subunit alpha-1 (Homo sapiens) + Leucine-rich repeat-containing protein 26 (Homo sapiens), sequence (Q2I0M4 whole entry, looked up, one chain of several): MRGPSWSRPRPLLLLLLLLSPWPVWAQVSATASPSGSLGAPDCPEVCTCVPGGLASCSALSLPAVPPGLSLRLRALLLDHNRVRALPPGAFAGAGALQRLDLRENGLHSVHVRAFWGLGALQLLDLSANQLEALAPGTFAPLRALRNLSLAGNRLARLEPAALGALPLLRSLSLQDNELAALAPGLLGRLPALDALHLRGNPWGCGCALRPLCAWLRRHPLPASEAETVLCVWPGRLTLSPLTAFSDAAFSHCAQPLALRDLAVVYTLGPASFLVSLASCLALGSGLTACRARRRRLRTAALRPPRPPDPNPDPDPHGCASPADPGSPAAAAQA

O=C1N=C(O)CN1/N=C/c1ccc(-c2ccc([N+](=O)[O-])cc2)o1
0.247: z-score [11, 19]
inactive: nuclear beta-catenin stimulation ([1]; at 10 µM) 4.1% | insulin secretion stimulation [2] 2.6% | viability decrease [3] 9.2% | tube area decrease [4] -8.8% | GLP1 secretion stimulation [5] 1.9% | viability decrease (inhibition) [7] -30.5% | viability decrease (inhibition) [8] 5% | inhibition [9] 13.4% | red/green cell ratio (normalised) [10] 1.07 | z-score [11, 18] 0.073 | remaining NAD [12] 10 nM | luciferase signal [13] 156 AU
active: inhibition of viability [6] 20.3%
4.2%: nuclear beta-catenin stimulation ([1]; stimulation, at 2 µM)
1.02: normalised cell number [10, 16]
1.1: normalised cell number [10, 17]

C#C[C@]1(O)CC[C@H]2[C@@H]3CCC4=Cc5oncc5C[C@]4(C)[C@H]3CC[C@@]21C
0%: nuclear beta-catenin stimulation ([1]; stimulation, at 2 µM)
-0.343 and -0.0493: z-score [11, 19]
3.35 and 1.24 and 1.49: fold change [14, 21]
7330 and 8240 and 7200: cell count [14, 23]
inactive: nuclear beta-catenin stimulation ([1]; at 10 µM) -0.9% | insulin secretion stimulation [2] 1.9% | tube area decrease [4] 15% | GLP1 secretion stimulation [5] 1.4% | inhibition [9] 14% | fold change [14, 20] 0.976 and 0.855 and 0.842 | z-score [11, 18] -0.753 and -0.503 | remaining NAD [12] 10 nM | luciferase signal [13] 32 AU | log fold change Tl+ flux (F380Y) -0.00831 | log fold change Tl+ flux (F380Y/beta2Delta) -0.066 | log fold change Tl+ flux [15] 0.00932 | log fold change Tl+ flux (R275C) 0.0195 | log fold change Tl+ flux (R275C/beta1) 0.048 | log fold change Tl+ flux (R275C/beta2Delta) -0.00872
7160 and 7050 and 6060: cell count [14, 22]
active: viability decrease [3] 76.5% | inhibition of viability [6] 82.4% | viability decrease (inhibition) [7] 84.4% | viability decrease (inhibition) [8] 75.7%

CNC(=O)Oc1ccc2c(c1)[C@]1(C)CCN(C)[C@@H]1N2C
1: normalised cell number [10, 17]
0%: nuclear beta-catenin stimulation ([1]; stimulation, at 2 µM)
inactive: nuclear beta-catenin stimulation ([1]; at 10 µM) -0.4% | insulin secretion stimulation [2] 5% | viability decrease [3] 5% | tube area decrease [4] -23.5% | GLP1 secretion stimulation [5] 3.8% | inhibition of viability [6] 23.3% | viability decrease (inhibition) [7] 38.9% | viability decrease (inhibition) [8] 0.2% | inhibition [9] -7.09% and -14.3% and -6.98% | red/green cell ratio (normalised) [10] 0.96 | z-score [11, 18] -0.485 and 0.886 | remaining NAD [12] 10 nM | luciferase signal [13] 40 AU
1.03: normalised cell number [10, 16]
-0.245 and 0.787: z-score [11, 19]

CN1CCN(CCCN2c3ccccc3Sc3ccc(C(F)(F)F)cc32)CC1
-0.246 and 0.0911 and -0.232: z-score [11, 19]
0.2%: nuclear beta-catenin stimulation ([1]; stimulation, at 2 µM)
1: normalised cell number [10, 16]
0.91: normalised cell number [10, 17]
active: viability decrease [3] 110% | tube area decrease [4] 106% | GLP1 secretion stimulation [5] 28.8% | inhibition of viability [6] 112% | viability decrease (inhibition) [7] 132% | viability decrease (inhibition) [8] 99.8% | log fold change Tl+ flux (F380Y/beta2Delta) 0.0861 | log fold change Tl+ flux (R275C) -0.157 | log fold change Tl+ flux (R275C/beta1) 0.287
inactive: nuclear beta-catenin stimulation ([1]; at 10 µM) 32.2% | insulin secretion stimulation [2] 6.1% | inhibition [9] 8.36% | red/green cell ratio (normalised) [10] 0.91 | z-score [11, 18] -0.198 and -1.6 and 0.134 | remaining NAD [12] 10 nM | luciferase signal [13] 52 AU | log fold change Tl+ flux (F380Y) 0.0849 | log fold change Tl+ flux [15] 0.0472 | log fold change Tl+ flux (R275C/beta2Delta) -0.0448

CCn1cc(C(=O)O)c(=O)c2cc(F)c(N3CCNCC3)cc21
-1.2%: nuclear beta-catenin stimulation ([1]; stimulation, at 2 µM)
0.92 and 1.12: normalised cell number [10, 16]
1.43 and 1.17: fold change [14, 21]
9310 and 13200 and 11400: cell count [14, 23]
inactive: nuclear beta-catenin stimulation ([1]; at 10 µM) 0.1% | insulin secretion stimulation [2] 1.1% | viability decrease [3] 13.9% | tube area decrease [4] -4.6% | GLP1 secretion stimulation [5] 4.3% | inhibition of viability [6] 4.5% | viability decrease (inhibition) [7] -12% | viability decrease (inhibition) [8] -0.1% | inhibition [9] -0.111% | red/green cell ratio (normalised) [10] 1.22 and 1.14 | fold change [14, 20] 0.843 and 0.881 and 0.867 | z-score [11, 18] 1.33 and -0.232 | remaining NAD [12] 10 nM | luciferase signal [13] 56 AU
1.13 and 1.28: normalised cell number [10, 17]
-0.144 and -0.221: z-score [11, 19]
7840 and 11600 and 9850: cell count [14, 22]

O=c1n(CCCN2CCN(c3cccc(Cl)c3)CC2)nc2ccccn12
inactive: nuclear beta-catenin stimulation ([1]; at 10 µM) 4.5% | insulin secretion stimulation [2] -0.1% | viability decrease [3] -48.7% | tube area decrease [4] 4.5% | GLP1 secretion stimulation [5] 0.4% | inhibition of viability [6] 16.6% | viability decrease (inhibition) [7] 9.9% | viability decrease (inhibition) [8] 2.2% | inhibition [9] -5.67% | red/green cell ratio (normalised) [10] 1.12 | z-score [11, 18] 0.0745 | remaining NAD [12] 10 nM | luciferase signal [13] 72 AU | log fold change Tl+ flux (F380Y) 0.0157 | log fold change Tl+ flux (F380Y/beta2Delta) 0.035 | log fold change Tl+ flux [15] 0.0319 | log fold change Tl+ flux (R275C) 0.0186 | log fold change Tl+ flux (R275C/beta1) 0.025 | log fold change Tl+ flux (R275C/beta2Delta) 0.0634
0.2%: nuclear beta-catenin stimulation ([1]; stimulation, at 2 µM)
1.02: normalised cell number [10, 16]
-0.0668: z-score [11, 19]
1.14: normalised cell number [10, 17]

Fc1ccc([C@@H]2CCNC[C@H]2COc2ccc3c(c2)OCO3)cc1
-0.644 and -0.322: z-score [11, 19]
0.47: normalised cell number [10, 17]
0.48: normalised cell number [10, 16]
active: tube area decrease [4] 46.2%
inactive: nuclear beta-catenin stimulation ([1]; at 10 µM) 2.2% | insulin secretion stimulation [2] 11.8% | viability decrease [3] -148% | GLP1 secretion stimulation [5] 1.4% | inhibition of viability [6] 28.1% | viability decrease (inhibition) [7] 23% | viability decrease (inhibition) [8] 19.7% | inhibition [9] -2.44% | red/green cell ratio (normalised) [10] 0.99 | z-score [11, 18] -0.279 and -0.953 | remaining NAD [12] 10 nM | luciferase signal [13] 168 AU
2.8%: nuclear beta-catenin stimulation ([1]; stimulation, at 2 µM)
